Measured values taken from PubChem BioAssay (NCATS).
“And” between values parts separate entries of the source, which are not always exact repeats. Equal values may be shown once. Records with an inconclusive call do not appear. Unmarked numbers belong to inactive results. The source made the active and inactive calls. Calls follow the shape of the dose curve; as a rule, active = well fitted cell-killing curve with a large enough effect; inconclusive = small, poorly fitted or top-dose-only effect; inactive = flat fitted curve, though single readings scatter.

Test: Cell Viability - LYMP1-002 - Assay at 40 hr (AID 994); also: nearly all actives have a fitted effect of over 60% in size;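 as to viability change, negative = cytotoxic: 0% = DMSO only and full inhibition = 92 µM tetraoctylammonium bromide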
Settings: LYMP1-002 lymphoblastoid cell viability; series mostly up to 92.2 µM; viability change, negative = cytotoxic: at the top concentration
Excerpt: NIH Chemical Genomics Center [NCGC]
NIH Molecular Libraries Screening Centers Network [MLSCN]
National Institutes of Environmental Health Sciences [NIEHS]
National Toxicology Program [NTP]
We have developed a 1536-well cell-based assay for quantitative high throughput screening (qHTS) against a number of cell lines to determine in vitro cytotoxicity of small molecules. This particular assay uses a human lymphoblastoid cell line (LYMP1-002) purchased from Coriell Institute for Medical Research.
NCGC Assay Protocol Summary:
The CellTiter-Glo luminescent cell viability assay (Promega) is a homogeneous method to measure the number of viable cells in culture. The end point readout of this assay is based on quantitation of intracellular ATP, an indicator of metabolic activity, using the luciferase reaction. Luciferase catalyzes the oxidation of beetle Luciferin to oxyluciferin and light in the presence of ATP. The luminescent signal is proportional to amount of ATP present.
Using the CellTiter-Glo luminescent cell viability assay, the amount of cellular ATP was measured in the lymphoblastoid cell line with complete culture medium following compound treatment for 40 hours. The assay was performed in opaque white Kalypsys 1536-well plates. In the screen, tetraoctylammonium bromide was used as positive control. Library compounds were measured for their ability to cause acute toxicity in the cell line, as reflected by a decrease in intracellular ATP levels, in a concentration-dependent manner. […] AC50 values were determined from concentration-response data modeled with the standard Hill equation.
qHTS protocol for CellTiter Glo lymphoblastoid cellular assay
[Step] [Parameter] [Value] [Description]
1. Reagent; 5 uL; 2500 lymphoblastoid cells/well
2. Time; 5 hr; 37 C incubation
4. Controls; 23 nL; Tetraoctylammonium bromide 6.4pM to 92 uM
5. Time; 40 hr; 37 C incubation
6. Reagent; 5 uL; CellTiter Glo reagent
7. Time; 30 min; Room Temperature
8. Detection; Luminescence; Viewlux plate reader
Keywords: cell viability, cytotoxicity, lymphoblastoid cell line, luminescence, NTPHTS, NTPHTS_NCGC, NIEHS, DSSTox, MLSMR, MLSCN, NIH Roadmap, qHTS, NCGC
Potency is read from the fitted curve at half-maximal effect.

| SMILES | viability change, negative = cytotoxic [%] | Potency |
| --- | --- | --- |
| FC(F)(F)c1ccc(Cl)cc1 | -1.56 |  |
| C=CC(=O)OCC(CO)(COC(=O)C=C)COC(=O)C=C |  | 5.01 µM (active) |
| CC/C(=C(\c1ccccc1)c1ccc(OCCN(C)C)cc1)c1ccc(O)cc1 |  | 50.1 µM (active) |
| O=C1C2(Cl)C3(Cl)C4(Cl)C(Cl)(Cl)C5(Cl)C3(Cl)C1(Cl)C5(Cl)C24Cl (centres undefined) |  | 25.1 µM (active) and 50.1 µM (active) |
| O=Nc1ccc(Nc2ccccc2)cc1 |  | 12.6 µM (active) |
| Nc1ccccc1C(=O)OCCc1ccccc1 | -11.1 |  |
| CC(C)CC(C)Nc1ccc(Nc2ccccc2)cc1 (centres undefined) |  | 31.6 µM (active) |
| COP(=O)(OC)O/C(=C\Cl)c1cc(Cl)c(Cl)cc1Cl | -18.5 |  |
| c1ccc2cc3c(cc2c1)-c1cccc2cccc-3c12 | -7.3 |  |
| Clc1ccc(C(c2ccc(Cl)cc2)C(Cl)Cl)cc1 |  | 50.1 µM (active) |
| C[C@@H]1CC[C@@]2(OC1)O[C@H]1[C@@H](O)[C@H]3[C@@H]4CC[C@H]5C[C@@H](O[C@@H]6O[C@H](CO)[C@H](O[C@@H]7O[C@H](CO)[C@@H](O)[C@H](O[C@@H]8OC[C@@H](O)[C@H](O)[C@H]8O)[C@H]7O[C@@H]7O[C@H](CO)[C@@H](O)[C@H](O[C@@H]8O[C@H](CO)[C@@H](O)[C@H](O)[C@H]8O)[C@H]7O)[C@H](O)[C@H]6O)[C@H](O)C[C@]5(C)[C@H]4CC[C@]3(C)[C@H]1[C@@H]2C |  | 7.94 µM (active) |
| CN(C)c1ccc(N=O)cc1 |  | 6.31 µM (active) |
| OC(c1ccc(Cl)cc1)(c1ccc(Cl)cc1)C(Cl)(Cl)Cl | -5.87 |  |
| CC(=O)[O-].CC(=O)[O-].O.O.[Cd+2] | -26.3 |  |
| N#CSCSC#N |  | 31.6 µM (active) |
| O=C(CCl)c1ccccc1 | -18.8 |  |
| O=C(O)C1C(C(=O)O)C2(Cl)C(Cl)=C(Cl)C1(Cl)C2(Cl)Cl (centres undefined) | -11.8 |  |
| C(=NC1CCCCC1)=NC1CCCCC1 | 2.81 |  |
| CCCCCCCCn1sccc1=O |  | 15.8 µM (active) |
| O=[N+]([O-])C(Br)Br | -7.04 |  |
| O=[N+]([O-])c1cc(C(F)(F)F)cc([N+](=O)[O-])c1Cl | 4.78 |  |
| Oc1c(Br)c(Br)c(Br)c(Br)c1Br | -11 |  |
| N#CC(Cl)Cl | -0.453 |  |
| C#CCO | 2.31 |  |
